# Laboratory results as given in PMC7862700, “An all-to-all approach to the identification of sequence-specific readers for epigenetic DNA modifications on cytosine”.
# Tests used:
# Assay in all cases: DAPPL (digital affinity profiling via proximity ligation, sequencing); 10 mM Tris-HCl pH 7.5, 50 mM NaCl, 1 mM DTT, 4% glycerol, room temperature, 30 min; GST-TFs on glutathione beads, 16-mer random dsDNA library, 0.1% formaldehyde crosslink after washing; high values mean tight binding
# [1] = target: SPI1 (Homo sapiens, UniProt P17947 1-270); details: protein: recombinant; tags: N-terminal GST; dsDNA, one strand shown
# Method in brief: (§1)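 Sequencing on an Illumina NextSeq500 followed washing, crosslinking with 0.1% formaldehyde, proximity ligation (BsaI/T4 ligase, 1 h, 37 °C) and PCR amplification of pools that had been incubated for 30 min at room temperature with 200 nmole of a random double-stranded 16-mer DNA library in Tris/NaCl/DTT/glycerol buffer. Each pool held DNA-barcoded human transcription factors, expressed in yeast as GST fusions and captured on glutathione beads, plus a tag-only sample. Binding signal is a hexamer's read frequency for a factor divided by its frequency in the tag-only sample.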
# [2] = target: HSF1 (Homo sapiens, UniProt Q00613 1-529); details: protein: recombinant; tags: N-terminal GST; chain copies: 3; dsDNA, one strand shown
# Method in brief: as §1
# [3] = target: T1, ETV2 (Homo sapiens, UniProt O00321 1-342); details: protein: recombinant; tags: N-terminal GST; dsDNA, one strand shown
# T1 sequence: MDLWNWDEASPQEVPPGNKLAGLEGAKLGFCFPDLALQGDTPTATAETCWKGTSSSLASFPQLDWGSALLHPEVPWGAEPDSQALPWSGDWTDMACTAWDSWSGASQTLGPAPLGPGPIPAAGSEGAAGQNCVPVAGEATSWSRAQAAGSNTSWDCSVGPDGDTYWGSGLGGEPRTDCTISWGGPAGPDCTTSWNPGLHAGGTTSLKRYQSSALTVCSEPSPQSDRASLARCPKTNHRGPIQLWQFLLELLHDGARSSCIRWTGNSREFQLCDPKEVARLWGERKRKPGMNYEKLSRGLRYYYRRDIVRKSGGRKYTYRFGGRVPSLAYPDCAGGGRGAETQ
# Method in brief: as §1
# [4] = target: CRX (Homo sapiens, UniProt O43186 1-299); details: protein: recombinant; tags: N-terminal GST; dsDNA, one strand shown
# Method in brief: as §1
# [5] = target: T2, ERF (Homo sapiens, UniProt P50548 1-548); details: protein: recombinant; tags: N-terminal GST; dsDNA, one strand shown
# T2 sequence: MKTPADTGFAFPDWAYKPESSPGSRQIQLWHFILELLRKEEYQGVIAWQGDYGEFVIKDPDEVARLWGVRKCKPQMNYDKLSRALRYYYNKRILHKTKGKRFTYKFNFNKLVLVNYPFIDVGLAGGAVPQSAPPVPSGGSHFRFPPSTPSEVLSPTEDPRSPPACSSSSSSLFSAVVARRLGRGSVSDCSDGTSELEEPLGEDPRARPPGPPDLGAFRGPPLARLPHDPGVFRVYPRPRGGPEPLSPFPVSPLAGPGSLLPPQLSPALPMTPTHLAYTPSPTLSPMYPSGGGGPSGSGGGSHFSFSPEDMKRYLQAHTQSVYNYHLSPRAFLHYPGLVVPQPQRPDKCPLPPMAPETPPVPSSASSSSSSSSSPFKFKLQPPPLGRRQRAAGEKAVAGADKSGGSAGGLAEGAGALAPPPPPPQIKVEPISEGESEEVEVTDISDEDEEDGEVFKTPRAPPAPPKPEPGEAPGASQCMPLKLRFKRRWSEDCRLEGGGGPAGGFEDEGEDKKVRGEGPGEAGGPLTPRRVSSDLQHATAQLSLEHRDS
# Method in brief: as §1
# [6] = target: T3, ETV7 (Homo sapiens, UniProt Q9Y603 1-341); details: protein: recombinant; tags: N-terminal GST; dsDNA, one strand shown
# T3 sequence: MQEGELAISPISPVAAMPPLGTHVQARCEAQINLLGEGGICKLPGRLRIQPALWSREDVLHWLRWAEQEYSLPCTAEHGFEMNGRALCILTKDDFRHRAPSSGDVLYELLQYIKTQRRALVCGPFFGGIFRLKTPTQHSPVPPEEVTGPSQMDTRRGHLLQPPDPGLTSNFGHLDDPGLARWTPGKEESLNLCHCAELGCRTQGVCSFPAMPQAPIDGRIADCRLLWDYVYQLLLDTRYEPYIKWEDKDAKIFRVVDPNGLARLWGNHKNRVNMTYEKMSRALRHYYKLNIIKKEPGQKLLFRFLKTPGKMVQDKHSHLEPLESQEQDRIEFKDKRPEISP
# Method in brief: as §1
# [7] = target: ETV6 (Homo sapiens, UniProt P41212 1-452); details: protein: recombinant; tags: N-terminal GST; dsDNA, one strand shown
# Method in brief: as §1
# [8] = target: T4, ELK1 (Homo sapiens, UniProt P19419 1-428); details: protein: recombinant; tags: N-terminal GST; dsDNA, one strand shown
# T4 sequence: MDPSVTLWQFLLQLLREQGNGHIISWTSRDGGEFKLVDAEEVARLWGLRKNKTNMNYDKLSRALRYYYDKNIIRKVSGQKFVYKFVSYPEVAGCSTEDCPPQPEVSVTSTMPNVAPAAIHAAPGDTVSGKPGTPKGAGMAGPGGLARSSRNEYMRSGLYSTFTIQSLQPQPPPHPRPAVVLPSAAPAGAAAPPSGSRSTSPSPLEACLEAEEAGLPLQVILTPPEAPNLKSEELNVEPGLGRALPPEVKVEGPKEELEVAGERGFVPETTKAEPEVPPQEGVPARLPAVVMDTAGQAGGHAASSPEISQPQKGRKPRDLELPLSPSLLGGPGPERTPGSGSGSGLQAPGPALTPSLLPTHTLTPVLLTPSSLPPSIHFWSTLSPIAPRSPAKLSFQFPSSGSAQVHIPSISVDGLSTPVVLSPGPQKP
# Method in brief: as §1
# [9] = target: T5, EHF (Homo sapiens, UniProt Q9NZC4 1-300); details: protein: recombinant; tags: N-terminal GST; dsDNA, one strand shown
# T5 sequence: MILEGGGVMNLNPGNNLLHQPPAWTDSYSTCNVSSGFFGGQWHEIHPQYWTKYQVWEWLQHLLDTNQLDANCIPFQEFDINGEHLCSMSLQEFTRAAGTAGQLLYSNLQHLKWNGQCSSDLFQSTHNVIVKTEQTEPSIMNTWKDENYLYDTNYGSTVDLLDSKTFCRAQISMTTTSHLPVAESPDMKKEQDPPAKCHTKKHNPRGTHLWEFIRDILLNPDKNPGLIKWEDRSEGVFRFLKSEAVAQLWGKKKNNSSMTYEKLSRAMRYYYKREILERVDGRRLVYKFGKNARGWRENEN
# Method in brief: as §1
# [10] = target: SPIB (Homo sapiens, UniProt Q01892 1-262); details: protein: recombinant; tags: N-terminal GST; dsDNA, one strand shown
# Method in brief: as §1
# [11] = target: T6, ETV3L (Homo sapiens, UniProt Q6ZN32 1-361); details: protein: recombinant; tags: N-terminal GST; dsDNA, one strand shown
# T6 sequence: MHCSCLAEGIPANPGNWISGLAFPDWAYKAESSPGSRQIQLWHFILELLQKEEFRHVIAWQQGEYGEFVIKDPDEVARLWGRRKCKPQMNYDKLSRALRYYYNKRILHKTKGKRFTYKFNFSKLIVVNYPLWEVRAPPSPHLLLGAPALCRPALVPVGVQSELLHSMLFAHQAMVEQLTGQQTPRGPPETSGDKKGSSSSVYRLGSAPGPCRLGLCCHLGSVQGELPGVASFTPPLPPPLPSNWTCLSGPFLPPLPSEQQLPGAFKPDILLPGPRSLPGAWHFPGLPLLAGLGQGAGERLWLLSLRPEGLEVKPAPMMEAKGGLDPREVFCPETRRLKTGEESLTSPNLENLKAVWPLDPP
# Method in brief: as §1
# [12] = target: T7, SPDEF (Homo sapiens, UniProt O95238 1-335); details: protein: recombinant; tags: N-terminal GST; dsDNA, one strand shown
# T7 sequence: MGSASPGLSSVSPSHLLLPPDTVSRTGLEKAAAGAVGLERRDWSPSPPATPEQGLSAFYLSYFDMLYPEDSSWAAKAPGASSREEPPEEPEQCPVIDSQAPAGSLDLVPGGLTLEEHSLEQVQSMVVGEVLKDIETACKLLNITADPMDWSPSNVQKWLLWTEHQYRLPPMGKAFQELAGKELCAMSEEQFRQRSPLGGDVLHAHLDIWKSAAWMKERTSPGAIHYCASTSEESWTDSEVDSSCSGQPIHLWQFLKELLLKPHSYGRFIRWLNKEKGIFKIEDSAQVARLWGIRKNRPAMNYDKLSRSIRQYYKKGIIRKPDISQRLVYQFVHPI
# Method in brief: as §1
# [13] = target: T8, ELF3 (Homo sapiens, UniProt P78545 1-371); details: protein: recombinant; tags: N-terminal GST; dsDNA, one strand shown
# T8 sequence: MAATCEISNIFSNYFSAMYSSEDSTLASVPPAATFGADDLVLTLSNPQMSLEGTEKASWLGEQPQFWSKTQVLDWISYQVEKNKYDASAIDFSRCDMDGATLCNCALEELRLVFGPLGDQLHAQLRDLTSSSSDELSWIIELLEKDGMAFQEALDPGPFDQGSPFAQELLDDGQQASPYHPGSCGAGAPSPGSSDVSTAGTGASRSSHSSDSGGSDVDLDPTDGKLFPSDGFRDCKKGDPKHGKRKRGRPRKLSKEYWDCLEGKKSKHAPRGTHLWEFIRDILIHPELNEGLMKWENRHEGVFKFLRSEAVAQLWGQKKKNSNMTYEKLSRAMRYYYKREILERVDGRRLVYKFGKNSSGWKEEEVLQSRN
# Method in brief: as §1
# Sequence of HSF1 (Q00613 whole entry): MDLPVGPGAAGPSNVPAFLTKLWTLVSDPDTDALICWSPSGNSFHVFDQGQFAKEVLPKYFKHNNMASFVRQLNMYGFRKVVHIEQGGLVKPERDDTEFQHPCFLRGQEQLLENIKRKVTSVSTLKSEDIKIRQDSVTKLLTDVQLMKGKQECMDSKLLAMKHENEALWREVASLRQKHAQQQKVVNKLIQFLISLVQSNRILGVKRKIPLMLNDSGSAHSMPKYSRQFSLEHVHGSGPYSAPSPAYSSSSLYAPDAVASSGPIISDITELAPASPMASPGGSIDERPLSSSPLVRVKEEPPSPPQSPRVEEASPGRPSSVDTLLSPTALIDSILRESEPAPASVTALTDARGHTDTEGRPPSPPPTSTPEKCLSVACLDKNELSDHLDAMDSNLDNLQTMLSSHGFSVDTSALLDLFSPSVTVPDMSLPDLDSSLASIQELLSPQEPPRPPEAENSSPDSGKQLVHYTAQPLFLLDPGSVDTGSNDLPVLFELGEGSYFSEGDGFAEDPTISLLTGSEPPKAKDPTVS
# Sequence of CRX (O43186 whole entry): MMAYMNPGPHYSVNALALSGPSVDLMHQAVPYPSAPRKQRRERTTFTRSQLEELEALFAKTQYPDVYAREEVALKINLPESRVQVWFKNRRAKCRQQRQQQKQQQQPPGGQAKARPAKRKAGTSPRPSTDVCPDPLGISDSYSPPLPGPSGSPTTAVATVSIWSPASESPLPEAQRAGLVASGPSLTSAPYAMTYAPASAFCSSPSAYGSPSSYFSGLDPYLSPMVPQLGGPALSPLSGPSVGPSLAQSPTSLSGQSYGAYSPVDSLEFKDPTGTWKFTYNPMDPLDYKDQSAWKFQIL
# Sequence of ETV6 (P41212 whole entry): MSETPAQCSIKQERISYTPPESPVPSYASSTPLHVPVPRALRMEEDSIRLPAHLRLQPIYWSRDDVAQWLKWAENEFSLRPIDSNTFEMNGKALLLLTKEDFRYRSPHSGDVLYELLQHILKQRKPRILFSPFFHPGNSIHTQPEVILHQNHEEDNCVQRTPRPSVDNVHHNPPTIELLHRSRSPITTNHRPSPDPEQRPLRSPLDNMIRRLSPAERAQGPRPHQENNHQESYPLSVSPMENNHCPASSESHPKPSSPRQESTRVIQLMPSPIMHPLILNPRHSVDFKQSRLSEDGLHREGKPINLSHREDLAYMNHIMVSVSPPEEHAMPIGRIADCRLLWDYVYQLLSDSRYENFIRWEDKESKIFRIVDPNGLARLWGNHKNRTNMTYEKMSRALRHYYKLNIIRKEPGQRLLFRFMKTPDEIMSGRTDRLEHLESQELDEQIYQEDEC
# Sequence of SPIB (Q01892 whole entry): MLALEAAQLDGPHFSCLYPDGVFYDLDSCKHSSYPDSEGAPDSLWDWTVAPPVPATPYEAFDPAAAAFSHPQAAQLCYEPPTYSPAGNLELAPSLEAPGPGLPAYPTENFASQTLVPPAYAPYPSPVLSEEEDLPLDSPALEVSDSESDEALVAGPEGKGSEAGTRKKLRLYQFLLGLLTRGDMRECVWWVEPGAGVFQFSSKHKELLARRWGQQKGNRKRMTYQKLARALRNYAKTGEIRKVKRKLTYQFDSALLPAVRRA
sequence,measurement,setting,value
TTTAGA,binding signal,[1],"1.05 fold enrichment (6-mer frequency, TF over GST control)"
same,binding signal,[2],"1.37 fold enrichment (6-mer frequency, TF over GST control)"
same,binding signal,[3],"1.12 fold enrichment (6-mer frequency, TF over GST control)"
same,binding signal,[4],"1.59 fold enrichment (6-mer frequency, TF over GST control)"
same,binding signal,[5],"1.08 fold enrichment (6-mer frequency, TF over GST control)"
same,binding signal,[6],"1.05 fold enrichment (6-mer frequency, TF over GST control)"
same,binding signal,[7],"1.04 fold enrichment (6-mer frequency, TF over GST control)"
AGGGAT,binding signal,[2],"1.1 fold enrichment (6-mer frequency, TF over GST control)"
same,binding signal,[4],"1.49 fold enrichment (6-mer frequency, TF over GST control)"
CAGATA,binding signal,[2],"1.12 fold enrichment (6-mer frequency, TF over GST control)"
same,binding signal,[4],"1.17 fold enrichment (6-mer frequency, TF over GST control)"
GAATGG,binding signal,[8],"1 fold enrichment (6-mer frequency, TF over GST control)"
same,binding signal,[9],"1.02 fold enrichment (6-mer frequency, TF over GST control)"
same,binding signal,[10],"1.06 fold enrichment (6-mer frequency, TF over GST control)"
same,binding signal,[2],"1.07 fold enrichment (6-mer frequency, TF over GST control)"
same,binding signal,[3],"1.1 fold enrichment (6-mer frequency, TF over GST control)"
same,binding signal,[11],"1.01 fold enrichment (6-mer frequency, TF over GST control)"
same,binding signal,[7],"1.04 fold enrichment (6-mer frequency, TF over GST control)"
ACCAGA,binding signal,[2],"1.55 fold enrichment (6-mer frequency, TF over GST control)"
same,binding signal,[3],"1.01 fold enrichment (6-mer frequency, TF over GST control)"
same,binding signal,[4],"1.06 fold enrichment (6-mer frequency, TF over GST control)"
ATCCAG,binding signal,[2],"1.53 fold enrichment (6-mer frequency, TF over GST control)"
same,binding signal,[4],"1.29 fold enrichment (6-mer frequency, TF over GST control)"
AGATTG,binding signal,[2],"1.01 fold enrichment (6-mer frequency, TF over GST control)"
same,binding signal,[4],"1.06 fold enrichment (6-mer frequency, TF over GST control)"
CGTCGA,binding signal,[2],"1.06 fold enrichment (6-mer frequency, TF over GST control)"
same,binding signal,[3],"1.01 fold enrichment (6-mer frequency, TF over GST control)"
same,binding signal,[12],"1.02 fold enrichment (6-mer frequency, TF over GST control)"
TCGTAA,binding signal,[2],"1.12 fold enrichment (6-mer frequency, TF over GST control)"
same,binding signal,[4],"1.15 fold enrichment (6-mer frequency, TF over GST control)"
AGCATA,binding signal,[2],"1.04 fold enrichment (6-mer frequency, TF over GST control)"
same,binding signal,[13],"1.01 fold enrichment (6-mer frequency, TF over GST control)"
same,binding signal,[6],"1.01 fold enrichment (6-mer frequency, TF over GST control)"
